# Assay outcomes as filed in PubChem.
# MCF10A rerep – A quantitative high throughput screen for small molecules that induce DNA re-replication in MCF 10a normal breast cells; Potency, µM (top dose mostly 46.1 µM), for the others: top-dose activity, positive = re-replication, usual class: activators; MCF 10A DNA re-replication, Hoechst nuclear intensity, 48 h; 350,000 compounds, 2.9% hits; AID 624296, 2012; also: % of control where 0% means no effect; nearly all actives have a fitted effect of over 50% in size
# SW480 rereplic – A quantitative high throughput screen for small molecules that induce DNA re-replication in SW480 colon adenocarcinoma cells; SW480 DNA re-replication, Hoechst DNA content imaging, 48 h; Potency, µM (titrated, usually from 46.1 µM), inactives show at the top dose re-replication activation, most hits filed as activators; 340,000 compounds, 1.8% hits; AID 624297, 2012; also: % of control where 0% means no effect; nearly all actives have a fitted effect of over 55% in size
#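 Cells (250 per well) received 23 nL compound or DMSO by pin tool and were kept 48 hr at 37 C, 5% CO2. Nuclei were then stained with Hoechst for 40 min and scanned for DNA content.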
# HT1080-NT tox – qHTS for induction of synthetic lethality in tumor cells producing 2HG: qHTS for the HT-1080-NT fibrosarcoma cell line; HT-1080-NT fibrosarcoma viability, CellTiter-Glo ATP luminescence, 48 h; Potency, µM (highest dose often 46.1 µM), for the others: top-dose activity, negative = less viability, hits mostly cytotoxic; 360,000 compounds, 1.6% hits;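 also: NT is the 2HG producing partner of a matched IDH1 knockdown line; 0% = DMSO-treated cells and -100% = media-only wells without cells; nearly all actives have a fitted effect of over 55% in size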
#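 HT-1080-NT; 750 cells/well; 5% FBS RPMI; 48 h compound, 37 degrees C; CellTiter-Glo luminescence; curve fitting and curve-class assignment.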
# KB-3-1 tox – qHTS assay for MDR1-selective chemotherapeutics: Primary screen using the parental adenocarcinoma cell KB-3-1; KB-3-1 viability, CellTiter-Glo ATP luminescence, 72 h; Potency, µM (doses to about 46.1 µM), hits mostly cytotoxic; 400,000 compounds, 1.4% hits; also: % is scaled to controls: 0 for no effect and ±100 for the full control effect; nearly all actives have a fitted effect of over 60% in size
#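 Luminescent ATP read-out (CellTiter-Glo) measures survival of drug-naive KB-3-1 cells after 72 h compound exposure at 37 °C. Titration series was screened from lowest to highest concentration, with DMSO vehicle plates as background controls.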
# KB-V1 cytotox – qHTS assay for MDR1-selective chemotherapeutics: Primary screen using the drug-selected MDR subline cells KB-V1 | KB-V1 MDR cells viability, CellTiter-Glo, 72 h | Potency, µM (highest dose often 46.1 µM), actives largely listed as cytotoxic | 400,000 compounds, 3.4% hits; also: % is scaled to controls: 0 for no effect and ±100 for the full control effect; nearly all actives have a fitted effect of over 60% in size
#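 KB-V1 MDR subline cells in DMEM (phenol-red free, 10% FBS) exposed to compounds in qHTS concentration series for 72 h at 37 degrees C. Viability read by CellTiter-Glo luminescence; concentration-effect curves fitted after normalization and correction.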
# HT1080 IDH1KD tx – qHTS for induction of synthetic lethality in tumor cells producing 2HG: qHTS for the HT-1080-IDH1KD cell line; HT-1080 IDH1 knockdown viability, ATP luminescence, 48 h; Potency, µM (series often up to 46.1 µM), without a hit: at the top dose activity, negative = toxicity, usual class: cytotoxic; 360,000 compounds, 2% hits; AID 686971, 2013;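 also: 0% = DMSO wells and -100% = cell-free medium wells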
#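 Viability of IDH1-knockdown HT-1080 fibrosarcoma cells was assessed by CellTiter-Glo after 48 h at 37 °C with titrated compound; concentration-effect curves were classified by fit quality and response size.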
# Starred values were filed as active, the others as inactive; i = inactive; ? = inconclusive; . = no result shown; ! = not confirmed by another sample. Rows were chosen to be rich in hits. Some 8% of all compounds tested hit in one or more screens of this group. Calls follow the shape of the dose curve; as a rule, active = well fitted curve in the direction sought with a large enough effect; inconclusive = small, poorly fitted or top-dose-only effect, or another doubt; inactive = no such curve, though single readings can be large; an effect the other way counts as inactive or inconclusive. Potency is read from the fitted curve at half-maximal effect.
SMILES,MCF10A rerep,SW480 rereplic,HT1080-NT tox,KB-3-1 tox,KB-V1 cytotox,HT1080 IDH1KD tx
C=CCSc1nnc(-c2sc(-c3ccccc3)nc2C)n1C,6%,-8%,14%,i,i,4%
CCc1ccc2c(c1)C(c1ccc([N+](=O)[O-])cc1)=NNC(c1ccc(F)cc1)=N2,6%,13%,-6%,?,?,-14%
Cc1nnc(SCc2ccc(Cl)cc2)nc1/C=C/N(C)C,18µM*,-5%,7%,i,i,1%
Cc1ccc2[nH]c3c(=O)n(CC(=O)N4CCN(c5ccccc5F)CC4)ncc3c2c1,.,.,.,i,i,.
COc1ccccc1NC(=O)N(Cc1cccs1)Cc1cc2cc3c(cc2[nH]c1=O)OCO3,21µM*,?,?,?,?,?
O=C(NCc1ccccc1)c1cc[n+]([O-])cc1,-2%,-1%,4%,i,i,11%
CCCn1c(N)c(CC)c(=O)[nH]c1=O,-1%,-20%,1%,i,i,-2%
COc1cc(/C=N/NC(=O)c2cc(C3CC3)[nH]n2)ccc1O,-8%,25%,0%,i,i,5%
O=C(CC1(O)C(=O)N(Cc2ccccc2Cl)c2ccccc21)c1ccco1 (stereo not given),?,18µM*,1%,?,?,3%
Cc1ccc(C(=O)COC(=O)c2ccc3c(c2)C(=O)N(c2cccc4ncccc24)C3=O)cc1C,16µM*,1%,-20%,i,i,-22%
Cc1ccc2c(c1)c1nc3ccccc3nc1n2CCN1CCOCC1,?,?,-13%,i,21µM*,-15%
CCOC(=O)N1CCN(c2cc(=O)n(-c3ccc(C)cc3)c(=O)[nH]2)CC1,-4%,-6%,-7%,i,i,-2%
COc1cc(CC(=O)C(=O)O)oc(=O)c1,.,.,-3%,i,?,5%
Cc1ccsc1C(=O)NNC(=O)CCN1CCN(c2ccccc2)CC1,0%,-1%,-1%,i,i,0%
CC(C)CCn1nnc2sc(-c3ccccc3)cc2c1=O,.,.,.,i,i,.
COCCN(C(=O)COC(=O)CCC1CCCC1)c1c(N)n(Cc2ccccc2)c(=O)[nH]c1=O,-3%,-119%,16%,i,i,9%
Cc1ccccc1C1c2[nH]c3ccccc3c2C[C@H]2C(=O)N(c3ccccc3C(=O)NCCN3CCOCC3)C(=O)N12 (stereo not given in full),?,-4%,-3%,i,i,-2%
Cc1ccc(P(=O)(c2ccc(C)cc2)[C@@H](NC(c2ccccc2)c2ccccc2)c2ccccc2)cc1,.,.,15µM*,?,21µM*,16µM*
COc1cc(SC)ccc1C(=O)NNC(=O)c1cc(C)oc1C,?,0%,8.2µM*,?,?,9.2µM*
CCCn1c(N)c(C(=O)CSc2nnc(Cc3ccccc3)o2)c(=O)n(C)c1=O,20%,-2%,-17%,i,10µM*,?
C=CCCC(=O)Nc1ccc(Br)cn1,9.2µM*,16µM*,?,?,?,?
CN(C)c1ccc(C(=O)OCc2ccccc2)cc1,4%,-33%,20%,i,i,1%
O=C1c2ccc3c4c(ccc(c24)C(=O)N1c1cccc(O)c1)CC3,2%,10%,3%,i,i,14%
COC(=O)[C@@]1(Cc2ccc(F)cc2)[C@H]2c3cc(C(=O)N(C)C)n(Cc4ccccc4)c3C[C@H]2CN1C(=O)c1ccccc1,?,?,?,i,i,-9%
Cc1ccc(C2NC(=O)c3ccccc3N2)s1 (stereo not given),?,21µM*,?,4.6µM*,7.3µM*,15µM*
SMILES,MCF10A rerep,SW480 rereplic,HT1080-NT tox,KB-3-1 tox,KB-V1 cytotox,HT1080 IDH1KD tx
O=c1ccc2ccccc2c2ccccc12,.,.,8.2µM*,8.2µM*,?,5.8µM*
CCCNC(=O)C[C@@H]1CC[C@H]2NC[C@H](O)COC[C@@H]2O1,.,.,11%,i,i,19%
CN(C)/C=C/C(=O)/C=C/c1cn(-c2ncc(C(F)(F)F)cc2Cl)c2ccccc12,3.7µM*,?,?,?,?,?
Cc1ccc2c(c1)N(CC(=O)OC(CC(C)C)C(=O)NC1CCCC1)C(=O)CO2 (stereo not given),?,2%,5%,i,3.7µM*,-22%
COc1ccc(-c2csc(NC(=O)CSc3nnc(Nc4ccccc4C)s3)n2)cc1,?,5.8µM*,21µM*,i,i,21µM*
Cc1c(C(=O)Nc2ccc(F)c(F)c2)oc2ccc(S(=O)(=O)N3CCCCC3)cc12,?,-7%,13%,i,7.3µM*!,-9%
COCCNC(=O)CCCn1c(=O)[nH]c2ccsc2c1=O,.,.,.,i,?,.
Cc1ccc2c(=O)n3c(nc2c1)C(Cc1ccccc1)NC(=O)c1cc2ccccc2cc1-3 (stereo not given),.,.,6.5µM*,12µM*,?,5.8µM*
c1cc(-c2cc3nc(NC4CCCCC4)ccn3n2)ccc1OCCN1CCOCC1,.,.,21µM*,?,?,21µM*
O=[N+]([O-])c1ccc(-n2nnnc2-c2ccccc2)cc1,?,-105%,2%,i,i,4%
Cc1ccnc(SCCn2c(N3CCCCC3)nc3c2c(=O)n(C)c(=O)n3C)n1,-1%,-10%,13%,i,18µM*,10%
COc1cccc(OCCCn2c(-c3ccc(Cl)cc3)nc3ccccc3c2=O)c1,.,.,.,i,i,.
CC(C)(C)NS(=O)(=O)c1ccc(NS(=O)(=O)c2ccc(F)cc2)cc1,0%,-3%,5%,i,i,5%
CC(=O)Nc1ccc(NC(=O)C(C)OC(=O)C(C)SCC(=O)Nc2ccc(F)cc2)cc1 (stereo not given),8%,-4%,-1%,i,i,-2%
COc1ccc2c(c1)C(=O)[C@H](O)[C@@H](c1ccc(OC)c(Br)c1)O2,?,4.1µM*,-21%,i,i,?
